Measurements published in PubChem BioAssay AID1845225 (National Center for Advancing Translational Sciences (NCATS), 2023).
Records with an inconclusive call do not appear. Active and inactive are the calls of the source. The call rests on the fitted dose curve; in most records, active means well fitted curve in the direction sought with a large enough effect; inconclusive means small, poorly fitted or top-dose-only effect, or effect the other way, or another doubt; inactive means no such curve, though single readings can be large or run the other way.

experiment: Confirmatory redox qHTS assay for identification of artifact compounds.; conditions: Amplex Red/HRP redox cycling with DTT, fluorescence; series mostly up to 39 µM
Method in brief: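 Amplex Red (25 uM final) and HRP (250 mU/mL final) in HBSS, compound 15 min, then 250 uM DTT final 30 min, room temperature, dark; fluorescence 525/598 nm, normalized to DMSO and 10 uM DA3003, Hill fitted.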

SMILES	outcome
COc1cc2nc(N3CCCCC3)nc(NC(C)C)c2cc1OC	inactive
C[C@@H]1CC2C3CCC4=CC(=O)C=C[C@]4(C)[C@@]3(F)C(O)C[C@]2(C)[C@@]1(O)C(=O)COC(=O)c1cccc(S(=O)(=O)O)c1 (stereo not given in full)	inactive
CCOC(=O)C(=O)NCC(c1cccnc1)N1CCN(c2ccccc2)CC1 (stereo not given)	inactive
COc1ccc(S(=O)(=O)N(CCc2ccccc2)CC(=O)Nc2cc(Cl)ccc2C)cc1	inactive
COc1ccc(N2CC(NC(=O)c3ccco3)CC2=O)cc1 (stereo not given)	inactive
CC(C)c1nn2c(=O)cc(COC(=O)c3cccc(NC(=O)COc4ccc(F)cc4)c3)nc2s1	inactive
CC(C)C[C@H](NC(=O)[C@@H](Cc1c[nH]c2ccccc12)NC(=O)[C@H](Cc1ccc(O)cc1)NC(=O)[C@H](CO)NC(=O)[C@H](Cc1c[nH]c2ccccc12)NC(=O)[C@H](Cc1cnc[nH]1)NC(=O)[C@@H]1CCC(=O)N1)C(=O)N[C@@H](CCCN=C(N)N)C(=O)N1CCC[C@@H]1C(=O)NCC(N)=O	inactive
CCOc1ccc(Cn2c(=O)sc3ccccc32)cc1	inactive
CC1(C)CC(=O)c2cc(C(=O)NCCc3ccccc3)c(=O)[nH]c2C1	inactive
CC(C)Oc1ccc(C(=O)N2CCC(c3nc4ccccc4s3)CC2)cc1	inactive
COc1ccccc1Cn1c(CNS(=O)(=O)c2ccc3c(c2)CCCC3)nc2cccnc21	inactive
COc1ccc(NC(=O)Nc2cccc(-c3noc(C)n3)c2)cc1	inactive
CNC(=O)c1ccc(Nc2nnc(-c3ccc(C)c(S(=O)(=O)N4CCOCC4)c3)c3ccccc23)cc1	inactive
COC(=O)c1c(SC)nc2ccccc2c1OCc1ccc(Br)cc1	inactive
CN(C(=O)CSc1nc2ccc(NC(=O)c3cccs3)cc2s1)c1ccccc1	inactive
COc1ccc(Cn2c(C(=O)O)c(CNC3CCCC3)c3ccc(C)cc32)cc1	inactive
COc1ccc(CCNC(=O)c2cc3c(-c4ccc(OC)c(OC)c4)nn(C)c3s2)cc1OC	inactive
O=C1CCc2cc(S(=O)(=O)Nc3cccc(F)c3)ccc2N1	inactive
COc1ccc(-c2cc(=O)c3ccccc3o2)cc1	inactive
CCOC(=O)C1CCN(C(c2ccc(OCC)cc2)c2c(O)cc(C)n(CCOC)c2=O)CC1 (stereo not given)	inactive

SMILES	outcome
O=C(Nc1cc2c(cc1C(=O)c1ccccc1Cl)OCCO2)c1ccc(Br)cc1	inactive
CCc1ccc(CN(Cc2ccco2)C(=O)c2ccc(OC)cc2)cc1	inactive
Cc1ccc(OCCn2c(CCNC(=O)c3c(F)cccc3F)nc3ccccc32)cc1	inactive
COc1ccc(C2C(C(=O)Nc3ccccc3)=C(C)Nc3c(C(=O)Nc4ccccc4)cnn32)cc1 (stereo not given)	inactive
O=C1C2C3CCCC3=C3CCCC3C2C(=O)N1c1ccc(Cl)cc1 (stereo not given)	inactive
COc1cc2c3cc1OCc1c(O)c(OC)cc4c1C(Cc1ccc(cc1)Oc1cc(ccc1O)CC3N(C)CC2)N(C)CC4 (stereo not given)	inactive
COc1cc2c(NC3CCN(C)CC3)nc(N3CCN(C)CC3)nc2cc1OCCCN(C)C	inactive
O=C(CSc1nnc2scc(-c3ccc(Cl)cc3)n12)Nc1cccc(C(F)(F)F)c1	inactive
Cc1ccc2c(c1)cc(C(=O)NCc1ccc(F)cc1)n2C	inactive
COc1ccc(C(CNC(=O)c2oc3cc(C)c(C)cc3c2C)N2CCCCC2)cc1 (stereo not given)	inactive
COc1ccc(CCNC(=O)Cn2ncc3c(C)n(Cc4ccccc4F)c(C)c3c2=O)cc1OC	inactive
CCOc1ccc(OCC)c(NS(=O)(=O)c2c(C)[nH]c(=O)[nH]c2=O)c1	inactive
Cc1ccc(C)c(N2CCN(S(=O)(=O)c3cc(Br)cc4c3N(C(=O)C3CC3)CC4)CC2)c1	inactive
O=C(CSc1nc(-c2ccccc2)[nH]c1-c1ccc(F)cc1)NC1CCCC1	inactive
COc1cc2c(NC3CCN(C(C)C)CC3)nc(C3CCCCC3)nc2cc1OCCOCCN(C)C	inactive
COc1ccc(CCNC(=O)c2cc(=O)[nH]c3ccc(S(=O)(=O)N4CCCCC4)cc23)cc1OC	inactive
Cc1cccc(C)c1NC(=O)CCSCCc1ccccn1	inactive
O=C(Nc1nnc(S(=O)(=O)N2CCCC2)s1)c1ccccc1Cl	inactive
CCOC(=O)Cc1cccc(-c2cc(CCCCCCc3ccc(O[C@H]4O[C@H](COC(C)=O)[C@@H](OC(C)=O)[C@H](OC(C)=O)[C@@H]4OC(C)=O)c(-c4cccc(CC(=O)OCC)c4)c3)ccc2O[C@H]2O[C@H](COC(C)=O)[C@@H](OC(C)=O)[C@H](OC(C)=O)[C@@H]2OC(C)=O)c1	inactive
Cc1ccc(C(=O)CSc2nc(-c3ccccc3)nc3c2CCCC3)c(C)c1	inactive
